Test results from PubChem BioAssay (Tox21).
“And” between values parts separate entries of the source, which are not always exact repeats. Identical values can stand only once. Results filed as inconclusive are left out. The source holds several records for some structures; these can differ, active in one and inactive in another. The source made the active and inactive calls. The call rests on the fitted dose curve; in most records, active means well fitted curve in the direction sought with a large enough effect in the repeat runs; inconclusive means weak or mixed curves; inactive means no such curve, though single readings can be large; an effect the other way counts as inactive or inconclusive.

Experiments:
[1] = qHTS RealTime-Glo MT Cell Viability Assay in HepG2 cells - 40 hour (AID 1224870); further: nearly all actives have a fitted effect of over 50% in size
In short: (§1)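 HepG2 cells mixed with RealTime-Glo MT reagents (NanoLuc plus cell-permeant prosubstrate) were seeded at 600 cells/well, incubated 5 h at 37 C/5% CO2, then pinned with compounds in DMSO; nonlytic luminescence tracked viability during 40 h treatment.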

[2] = A CellTox Green Cytotoxicity Assay to monitor cytotoxicity in HEK293 cells - 40 hour (AID 1224871); further: nearly all actives have a fitted effect of over 45% in size; further: potency means the concentration at half of the fitted maximal effect
In short: (§2)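 Fluorescence intensity, read at 0, 8, 16, 24, 32 and 40 h of compound treatment, reflected dye binding to DNA of dead HEK293 cells; compounds (23 nL, DMSO) were added 5 h after plating cells with reagent.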

[3] = qHTS RealTime-Glo MT Cell Viability Assay in HEK293 cells - 16 hour (AID 1224872); further: nearly all actives have a fitted effect of over 50% in size; further: potency means the concentration at half of the fitted maximal effect
In short: (§3)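 Reads taken at 0, 8, 16, 24, 32 and 40 h from the same wells. HEK293 cells (600/well) carried RealTime-Glo reagents from seeding, with compound added after a 5 h settle at 37 C.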

[4] = qHTS RealTime-Glo MT Cell Viability Assay in HepG2 cells - 8 hour (AID 1224873); further: nearly all actives have a fitted effect of over 55% in size
In short: as §1

[5] = qHTS RealTime-Glo MT Cell Viability Assay in HEK293 cells - 40 hour (AID 1224874); settings: RealTime-Glo luminescence; max response: stronger effect = lower value; further: nearly all actives have a fitted effect of over 50% in size; further: potency means the concentration at half of the fitted maximal effect
In short: (§4)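 Viable HEK293 cells reduce a cell-permeant prosubstrate; the product diffuses out and is consumed by NanoLuc in the medium to give light. Compounds went in after a 5 h incubation and plates were read over the treatment course.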

[6] = A CellTox Green Cytotoxicity Assay to monitor cytotoxicity in HEK293 cells - 24 hour (AID 1224875); further: nearly all actives have a fitted effect of over 45% in size; further: potency means the concentration at half of the fitted maximal effect
In short: as §2

[7] = A CellTox Green Cytotoxicity Assay to monitor cytotoxicity in HepG2 cells - 16 hour (AID 1224876); further: nearly all actives have a fitted effect of over 45% in size
In short: (§5)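 Using 1536-well format, dye-containing HepG2 suspension was seeded, allowed 5 h at 37 C/5% CO2, dosed by pintool with compounds, positive and negative controls, and imaged for fluorescence across 40 h.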

[8] = qHTS RealTime-Glo MT Cell Viability Assay in HepG2 cells - 32 hour (AID 1224877); further: nearly all actives have a fitted effect of over 55% in size
In short: (§6)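 HepG2 suspension premixed with RealTime-Glo reagents is plated at 600 cells per well and left 5 h at 37 C/5% CO2. Compounds in DMSO then go in, and bioluminescence reflecting viable cell number is recorded over 40 h.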

[9] = A CellTox Green Cytotoxicity Assay to monitor cytotoxicity in HepG2 cells - 24 hour (AID 1224878); further: nearly all actives have a fitted effect of over 45% in size
In short: as §5

[10] = A CellTox Green Cytotoxicity Assay to monitor cytotoxicity in HepG2 cells - 40 hour (AID 1224879); further: nearly all actives have a fitted effect of over 40% in size; further: potency means the concentration at half of the fitted maximal effect
In short: as §5

[11] = A CellTox Green Cytotoxicity Assay to monitor cytotoxicity in HEK293 cells - 32 hour (AID 1224881); further: nearly all actives have a fitted effect of over 40% in size; further: potency means the concentration at half of the fitted maximal effect
In short: as §2

[12] = A CellTox Green Cytotoxicity Assay to monitor cytotoxicity in HepG2 cells - 0 hour (AID 1224882); further: nearly all actives have a fitted effect of over 35% in size; further: potency means the concentration at half of the fitted maximal effect
In short: as §5

[13] = A CellTox Green Cytotoxicity Assay to monitor cytotoxicity in HepG2 cells - 32 hour (AID 1224883); further: nearly all actives have a fitted effect of over 50% in size; further: potency means the concentration at half of the fitted maximal effect
In short: as §5

[14] = A CellTox Green Cytotoxicity Assay to monitor cytotoxicity in HEK293 cells - 8 hour (AID 1224884); further: nearly all actives have a fitted effect of over 35% in size; further: potency means the concentration at half of the fitted maximal effect
In short: as §2

[15] = qHTS RealTime-Glo MT Cell Viability Assay in HepG2 cells - 16 hour (AID 1224885); further: nearly all actives have a fitted effect of over 50% in size
In short: as §6

[16] = qHTS RealTime-Glo MT Cell Viability Assay in HEK293 cells - 24 hour (AID 1224886); further: nearly all actives have a fitted effect of over 50% in size; further: potency means the concentration at half of the fitted maximal effect
In short: as §3

[17] = qHTS RealTime-Glo MT Cell Viability Assay in HEK293 cells - 8 hour (AID 1224887)
In short: as §4

[18] = A CellTox Green Cytotoxicity Assay to monitor cytotoxicity in HEK293 cells - 16 hour (AID 1224888); further: nearly all actives have a fitted effect of over 35% in size
In short: as §2

[19] = qHTS RealTime-Glo MT Cell Viability Assay in HepG2 cells - 0 hour (AID 1224889); further: nearly all actives have a fitted effect of over 50% in size; further: potency means the concentration at half of the fitted maximal effect
In short: as §6

[20] = qHTS RealTime-Glo MT Cell Viability Assay in HEK293 cells - 0 hour (AID 1224880)
In short: as §4
On the % scale 0 is the no-effect control and ±100 the full control effect.

O=P(Oc1ccccc1)(Oc1ccccc1)Oc1ccccc1
inactive: Potency [1] | Potency [2] | Potency [3] | Potency [4] | max response [5] -17.9% and -13.8% | Potency [6] | Potency [7] | Potency [8] | Potency [9] | Potency [10] | Potency [11] | Potency [12] | Potency [13] | Potency [14] | Potency [15] | Potency [16] | Potency [17] | Potency [18] | Potency [19]

c1ccc(NNc2ccccc2)cc1
inactive: Potency [1] | Potency [3] | Potency [4] | max response [5] -4.96% and -2.46% | Potency [7] | Potency [8] | Potency [10] | Potency [20] | Potency [12] | Potency [13] | Potency [14] | Potency [15] | Potency [16] | Potency [17] | Potency [18]
active: Potency [2] 24.5 µM | Potency [6] 24.5 µM | Potency [11] 24.5 µM
inactive and 43.6 µM (active): Potency [19]

Nc1ccc(-c2ccccc2)cc1
inactive: Potency [1] | Potency [2] | Potency [4] | max response [5] -19.4% | Potency [6] | Potency [7] | Potency [8] | Potency [10] | Potency [20] | Potency [11] | Potency [12] | Potency [13] | Potency [14] | Potency [15] | Potency [17] | Potency [18] | Potency [19]
10 µM (active) and inactive: Potency [3]
7.11 µM (active) and inactive: Potency [16]
active: Potency [5] 10 µM

c1ccc(-c2cccc(-c3ccccc3)c2)cc1
inactive: Potency [1] | Potency [2] | Potency [3] | Potency [4] | max response [5] -23.8% | Potency [6] | Potency [7] | Potency [8] | Potency [9] | Potency [10] | Potency [20] | Potency [11] | Potency [12] | Potency [13] | Potency [14] | Potency [15] | Potency [16] | Potency [17] | Potency [18] | Potency [19]

NC(=S)Nc1ccccc1
inactive: Potency [1] | Potency [3] | Potency [4] | max response [5] -2.05% | Potency [8] | Potency [20] | Potency [15] | Potency [17] | Potency [19]
49.8 µM (active) and inactive: Potency [2] | Potency [11] | Potency [12] | Potency [13] | Potency [14]
active: Potency [5] 4.98 µM
8.86 µM (active) and inactive: Potency [16]
55.9 µM (active) and inactive: Potency [10]

C=CCc1ccc2c(c1)OCO2
inactive: Potency [1] | Potency [2] | Potency [3] | Potency [4] | max response [5] 13.1% and 2.61% | Potency [6] | Potency [7] | Potency [8] | Potency [9] | Potency [10] | Potency [20] | Potency [11] | Potency [12] | Potency [13] | Potency [14] | Potency [15] | Potency [16] | Potency [17] | Potency [18] | Potency [19]

O=C(O)CC[N+](=O)[O-]
inactive: Potency [1] | Potency [2] | Potency [3] | Potency [4] | max response [5] 0.345% and -3.12% | Potency [6] | Potency [7] | Potency [8] | Potency [10] | Potency [20] | Potency [11] | Potency [12] | Potency [13] | Potency [14] | Potency [15] | Potency [16] | Potency [17] | Potency [18] | Potency [19]

CCOCN(C(=O)CCl)c1c(C)cccc1CC
inactive: Potency [1] | Potency [2] | Potency [3] | Potency [4] | max response [5] -23.6% and -0.0681% | Potency [6] | Potency [7] | Potency [8] | Potency [10] | Potency [20] | Potency [11] | Potency [12] | Potency [13] | Potency [14] | Potency [15] | Potency [16] | Potency [17] | Potency [18] | Potency [19]

Nc1ccncc1
inactive: Potency [1] | Potency [2] | Potency [3] | Potency [4] | max response [5] 2.45% and 3.84% | Potency [6] | Potency [7] | Potency [8] | Potency [9] | Potency [10] | Potency [20] | Potency [11] | Potency [12] | Potency [13] | Potency [14] | Potency [15] | Potency [16] | Potency [17] | Potency [18] | Potency [19]

NCc1cccnc1
inactive: Potency [1] | Potency [2] | Potency [3] | Potency [4] | max response [5] 0.404% and -2.08% | Potency [6] | Potency [7] | Potency [8] | Potency [9] | Potency [10] | Potency [20] | Potency [11] | Potency [12] | Potency [13] | Potency [14] | Potency [15] | Potency [16] | Potency [17] | Potency [18] | Potency [19]

CC1(C)C(C=C(Cl)Cl)C1C(=O)OC(C#N)c1cccc(Oc2ccccc2)c1 (configuration not stated)
inactive: Potency [1] | Potency [2] | Potency [3] | Potency [4] | max response [5] -14.9% and 6.86% | Potency [6] | Potency [7] | Potency [8] | Potency [10] | Potency [20] | Potency [11] | Potency [12] | Potency [13] | Potency [14] | Potency [15] | Potency [16] | Potency [17] | Potency [18] | Potency [19]

CCCCN(CCCC)N=O
inactive: Potency [1] | Potency [2] | Potency [3] | Potency [4] | max response [5] -0.0622% and 14.1% | Potency [6] | Potency [7] | Potency [8] | Potency [9] | Potency [10] | Potency [20] | Potency [11] | Potency [12] | Potency [13] | Potency [14] | Potency [15] | Potency [16] | Potency [17] | Potency [18] | Potency [19]
